DUX4 txn inh = inhibitors of DUX4-driven ZSCAN4 reporter expression, primary screen, 293T cells, Gaussia and Italica luciferase. 293T-iDUX4 ZSCAN4-Gaussia luciferase reporter, 24 h; hits give low values. activity change, negative = inhibition, % (test concentration not listed). hit rate 0.8% among 37,000. AID 1224904, 2016;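 active = mean inhibition of at least 10% in the main channel, exceeding the control channel by a set limit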;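 also: 0% = median of neutral control wells and -100% = median of positive control wells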
* hit, by the source's call; ! = not active in a repeat. This is one part of a sample in which hits are shown more often than they occur.

SMILES | DUX4 txn inh
O=C(Nc1cccc(F)c1)N1C[C@@H]2N[C@H](C1)C2c1ccc(-c2cncnc2)cc1 (stereo not given in full) | -7.5
OC[C@H]1[C@H](c2ccc(-c3cccc(F)c3)cc2)[C@@H]2CN(CCC(F)(F)F)CCCCN12 | -47.0*
COc1ccccc1CN1[C@H](CO)[C@H](c2ccccc2)C12CN(C(C)=O)C2 | 3.4
N#Cc1cccc(-c2ccc(C3[C@@H]4CN(Cc5ccccc5)C[C@H]3N4)cc2)c1 (stereo not given in full) | -26.5*
Cc1noc(C)c1NC(=O)N(C)C[C@H]1OCCCC[C@H](C)Oc2ccc(N(C)C)cc2C(=O)N([C@H](C)CO)C[C@H]1C | 0.3
Cc1ccccc1S(=O)(=O)N1C[C@@H]2N[C@H](C1)C2c1ccc(-c2cccc(C#N)c2)cc1 (stereo not given in full) | -71.5*!
COc1ccc2c3c([nH]c2c1)[C@@H](CO)N(Cc1ccc(F)cc1)CC31CN(C)C1 | -5.1
CN(C)C(=O)c1cccc(-c2ccc([C@H]3[C@@H](CO)N4C(=O)CN(C(=O)Cc5ccccc5)C[C@@H]34)cc2)c1 | -2.7
CO[C@@H]1CN(C)C(=O)c2cc(NS(C)(=O)=O)ccc2OC[C@H](C)N(CCC(F)(F)F)C[C@H]1C | 3.1
C[C@@H]1CN([C@H](C)CO)C(=O)c2c(c3ccccc3n2C)-c2ccccc2CO[C@H]1CN(C)Cc1ccc(C(F)(F)F)cc1 | 3.3
C[C@H]1CN([C@@H](C)CO)C(=O)c2c(c3ccccc3n2C)-c2ccccc2CO[C@H]1CN(C)C | 5.8
C[C@H](O)C#Cc1ccc([C@@H]2[C@H]3CN(C(=O)c4ccc5c(c4)OCO5)CCCCN3[C@H]2CO)cc1 | 23.1
C[C@@H]1CN([C@@H](C)CO)S(=O)(=O)c2ccc(-c3cncnc3)cc2O[C@@H]1CN(C)C(=O)c1cccc(F)c1 | -1.2
N#C[C@@H]1[C@@H](c2ccc(-c3cccc(F)c3)cc2)[C@@H](CO)N1C(=O)NC1CCCC1 | 1.9
COCC(=O)N1[C@@H]2c3cccc(=O)n3C[C@@H]2[C@@H](CO)[C@@H]1C(=O)NCc1ccccc1Cl | -9.0
C[C@H]1CN([C@@H](C)CO)C(=O)c2ccccc2-c2ccccc2CO[C@H]1CN(C)Cc1cccc2c1OCCCO2 | -0.2
COCC#Cc1ccc([C@@H]2[C@H](CO)N3CCCCN(Cc4ccncc4)C[C@@H]23)cc1 | 16.7
C[C@H](CO)N1C[C@H](C)[C@@H](CN(C)Cc2ccccc2C(F)(F)F)OCc2ccccc2-c2c(n(C)c3ccccc23)C1=O | -45.9*
C[C@@H]1CN([C@H](C)CO)C(=O)c2c(c3ccccc3n2C)-c2ccccc2CO[C@@H]1CN(C)S(=O)(=O)c1ccc(C(F)(F)F)cc1 | -0.5
O=C(NC1CCCC1)N1CC2(C1)[C@H](c1ccccc1)[C@@H](CO)N2CC1CCOCC1 | 11.0
O=C(Nc1ccccc1F)N1C[C@H]2[C@@H](c3ccccc31)[C@H](CO)N2C(=O)Nc1ccccc1 | -2.2
COCC(=O)N1CCC2(CC1)CN(Cc1ccccc1Cl)[C@H](CO)c1[nH]c3cc(OC)ccc3c12 | 0.2
CCNC(=O)C[C@H]1CC[C@H]2[C@H](COc3ccc(NC(C)=O)cc3C(=O)N2C)O1 | 0.8
C[C@@H]1CCCCO[C@H](CN(C)C(=O)CCC(F)(F)F)[C@H](C)CN([C@@H](C)CO)C(=O)c2cc(NS(=O)(=O)c3cccs3)ccc2O1 | 2.7
COc1ccccc1-c1ccc([C@H]2[C@@H](CO)N3CCCCN(C(=O)NC4CCCC4)C[C@H]23)cc1 | -23.0*
SMILES | DUX4 txn inh
COc1cccc(CN2[C@H](CO)[C@@H](c3ccccc3)C23CN(C(=O)C2CC2)C3)c1 | -6.4
O=C(CN1CCOCC1)N1CCCCN2[C@H](CO)[C@@H](c3ccc(C#Cc4ccccc4F)cc3)[C@H]2C1 | -7.2
CCCC#Cc1ccc([C@H]2[C@H]3CN(C(=O)Nc4ccccc4)CC(=O)N3[C@H]2CO)cc1 | 12.6
C[C@H](CO)N1C[C@H](C)[C@@H](CN(C)Cc2cccc(C(F)(F)F)c2)OCc2ccccc2-c2c(n(C)c3ccccc23)C1=O | -54.1*
C[C@@H]1CN([C@H](C)CO)C(=O)c2c(c3ccccc3n2C)-c2ccccc2CO[C@@H]1CN(C)Cc1cccnc1 | 11.4
O=S(=O)(c1ccccc1F)N1[C@@H]2CNC[C@H]1C2c1ccc(-c2cccc(F)c2)cc1 (stereo not given in full) | 3.4
CC(C)(C)S(=O)N1Cc2cc(C(=O)O)nc(-c3cccc(C#CCC4CCCC4)c3)c2[C@H]1CCO (stereo not given in full) | -8.6
COc1ccc2c3c([nH]c2c1)[C@H](CO)N(Cc1ccccc1F)CC31CCN(S(C)(=O)=O)CC1 | 9.9
C[C@@H]1CN([C@H](C)CO)C(=O)c2c(c3ccccc3n2C)-c2ccccc2CO[C@@H]1CN(C)S(C)(=O)=O | 17.3
O=C(C[C@@H]1C=C[C@@H](NS(=O)(=O)c2ccc(F)cc2)[C@H](CO)O1)NCc1ccncn1 | -1.5
O=C(Nc1ccccc1F)N1CCCCN2[C@H](CO)[C@H](c3ccc(C#Cc4cccnc4)cc3)[C@H]2C1 | -36.1*
C[C@@H](NC(=O)[C@@H]1N[C@@H]2c3ccc(C4=CCCCC4)c(=O)n3C[C@@H]2[C@H]1CO)c1ccccc1 | 4.3
COc1cccc(-c2ccc(C3[C@@H]4CN(S(=O)(=O)c5cccc(Cl)c5)C[C@H]3N4)cc2)c1 (stereo not given in full) | -6.7
CC(C)C[C@H]1COCc2cn(nn2)CC[C@H](Cc2cccc(Cl)c2)C(=O)N1 | 0.3
O=C(NC1CCCC1)N1CCCCN2[C@H](C1)[C@H](c1ccc(-c3ccccc3)cc1)[C@@H]2CO | 1.0
CN(C)C(=O)c1cccc(-c2ccc(C3[C@@H]4CN(C(=O)Cc5ccccc5)C[C@H]3N4)cc2)c1 (stereo not given in full) | 9.2
Cc1ccccc1-c1ccc(C2[C@@H]3CN(S(=O)(=O)c4ccccc4)C[C@H]2N3)cc1 (stereo not given in full) | -49.9*!
COc1cccc(S(=O)(=O)Nc2ccc3c(c2)C(=O)N(C)C[C@@H](OC)[C@H](C)CN(Cc2ccccc2F)[C@H](C)CO3)c1 | -25.9*
COCC#Cc1ccc([C@H]2[C@H]3CN(Cc4cccnc4)CCCCN3[C@H]2CO)cc1 | 29.3
COc1ccc(-c2ccc3n(c2=O)C[C@@H]2[C@@H](CO)[C@H](C(=O)N(C)C)[C@H]3N2C(=O)c2cnccn2)cc1 | -7.0
O=C(NCCCN1CCOCC1)[C@@H]1[C@@H](CO)[C@@H]2Cn3c(ccc(C4=CCCC4)c3=O)[C@H]1N2 | -7.8
CO[C@@H]1CN(C)C(=O)c2ccc(NC(=O)CC(F)(F)F)cc2OC[C@@H](C)N(C(=O)c2ccccc2F)C[C@@H]1C | 2.4
COc1ccc(C#Cc2ccc([C@@H]3[C@H](CO)N4CCCCN(Cc5ccncc5)C[C@@H]34)cc2)cc1 | -0.2
O=C(C[C@@H]1CC[C@H]2[C@@H](COC[C@@H](O)CN2C(=O)Nc2ccc(C(F)(F)F)cc2)O1)NCC1CCCCC1 | 13.9
COCC(=O)N1[C@@H](CO)[C@@H](c2ccccc2)C12CN(C(=O)c1cccc(F)c1)C2 | 11.6
SMILES | DUX4 txn inh
OC[C@H]1[C@@H](c2ccc(C#CC3(O)CCCC3)cc2)[C@H]2CN(Cc3ccncc3)CCCCN21 | 14.9
COc1ccc2c3c([nH]c2c1)[C@@H](CO)N(Cc1ccccc1Cl)CC31CCN(C(=O)C2CC2)CC1 | -20.8*
N#C[C@@H]1[C@@H](c2ccccc2-c2cccc(F)c2)[C@@H](CO)N1C(=O)NC1CCCCC1 | -29.2*
CN(C)CC(=O)N1[C@@H](CO)[C@H](c2ccccc2)C12CN(C(=O)c1ccc(F)cc1)C2 | 3.8
O=S(=O)(c1ccccc1F)N1[C@@H]2CNC[C@H]1C2c1ccc(-c2ccncc2)cc1 (stereo not given in full) | -2.0
CN(C)C(=O)c1ccc(-c2ccc(C3[C@@H]4CN(Cc5nccs5)C[C@H]3N4)cc2)cc1 (stereo not given in full) | -1.0
CC(=O)N1[C@H](CO)[C@@H](c2ccccc2)C12CN(C(=O)CN1CCOCC1)C2 | 10.8
O=C(C1CCOCC1)N1C[C@@H]2N[C@H](C1)C2c1ccc(-c2cncnc2)cc1 (stereo not given in full) | 18.6
